We go through 16 compounds from the antibiotic and cytotoxicity screens of Wong et al. (2023).

Screen size: about 39,000 compounds; about 3,300 (8.5%) were called active. The entries come from a sample that favours actives as a whole.

The subject of this experiment is HepG2. The experiment in a line: cytotoxicity call (relative viability < 0.9). As to conditions: 10 µM.
As for `C[C@H](CO)N1C[C@H](C)[C@H](CN(C)C(=O)Nc2ccc(F)cc2)Oc2ncc(-c3cccc(C(F)(F)F)c3)cc2C1=O`, the cytotoxicity call is “inactive”.

As to `COc1ccc(C=CC(=O)c2ccc(O)cc2O)cc1`, the cytotoxicity call is “inactive”.

Consider `O=C1O[C@H](c2ccccc2)[C@H](c2ccccc2)N2[C@H]1[C@@H](C(=O)N1CCCCCCC1)[C@]1(C(=O)Nc3ccc(C#CC4=CCCCC4)cc31)[C@H]2c1ccccc1OCCO`, for which the cytotoxicity call was “inactive”.

As to `C[C@H](CO)N1C[C@H](C)[C@H](CN(C)S(=O)(=O)c2cn(C)cn2)Oc2ccc(NC(=O)NC3CCCCC3)cc2CC1=O`, the cytotoxicity call was “inactive”.

In the case of `Cn1c(=O)c2c(ncn2CC(=O)N2CCN(c3ccccc3)CC2)n(C)c1=O`, the cytotoxicity call is “inactive”.

On to `C[C@@H]1CN([C@H](C)CO)C(=O)c2cc(NC(=O)Nc3ccccc3)ccc2O[C@@H](C)CCCCO[C@@H]1CN(C)C(=O)NC1CCCCC1`, for which the cytotoxicity call is “inactive”.

Consider `Cc1noc(C)c1NC(=O)Nc1ccc2c(c1)C(=O)N([C@H](C)CO)C[C@@H](C)[C@H](CN(C)Cc1ccc(C(F)(F)F)cc1)OCCCC[C@@H](C)O2`, for which the cytotoxicity call was “inactive”.

For `C[C@H](CO)N1C[C@H](C)[C@@H](CN(C)Cc2ccc(Cl)c(Cl)c2)OCCCC[C@H](C)Oc2ccc(NS(=O)(=O)c3ccccc3)cc2C1=O`, the cytotoxicity call was “active”.

`C[C@H](CO)N1C[C@H](C)[C@@H](CN(C)Cc2cncnc2)Oc2ncc(C#C[C@@H](C)O)cc2C1=O`: the cytotoxicity call is “inactive”.

Regarding `Cc1cnc(Nc2ccc(F)cc2Cl)nc1-c1c[nH]c(C(=O)N[C@H](CO)c2cccc(Cl)c2)c1`, the cytotoxicity call was “active”.

`O=C(NCC[C@H]1CC[C@H](NS(=O)(=O)c2cccc(F)c2)[C@H](CO)O1)C1CC1`: the cytotoxicity call is “inactive”.

As for `N[C@H]1CCCC[C@@H]1OCc1ccccc1`, the cytotoxicity call was “inactive”.

In the case of `C[C@H](CO)N1C[C@H](C)[C@@H](CN(C)C(=O)Nc2ccccc2)OCCCC[C@H](C)Oc2ccc(NC(=O)Nc3ccc(C(F)(F)F)cc3)cc2C1=O`, the cytotoxicity call was “inactive”.

On to `C[C@H]1CCCCO[C@@H](CN(C)C(=O)Nc2ccc(F)cc2)[C@@H](C)CN([C@@H](C)CO)C(=O)c2cc(NS(=O)(=O)c3ccc(Cl)cc3)ccc2O1`, for which the cytotoxicity call is “inactive”.

For the compound `C[C@@H]1CN([C@@H](C)CO)C(=O)c2cc(NC(=O)CCN3CCOCC3)ccc2O[C@@H]1CN(C)Cc1ccncc1`, the cytotoxicity call is “inactive”.

`CO[C@@H]1CN(C)C(=O)c2cc(NC(=O)Nc3ccccc3F)ccc2OC[C@@H](C)N(Cc2ccccc2C(=O)O)C[C@H]1C`: the cytotoxicity call is “inactive”.
